The panel holds about 79,000 compounds, 15% with a hit somewhere; the sample as a whole holds those more often. Unmarked numbers belong to inactive results. The source made the active and inactive calls. No stated cut-off is given here; in the data, active means growth inhibition above about 70%; inactive means the rest.

Experiment [1] in a line: NCI Yeast Anticancer Drug Screen. Data for the rad50 strain (AID 155).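 Further: 0% = growth of vehicle-only cultures of the same strain.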 The note with it: S. cerevisiae rad50 strain growth inhibition; at 50.0 µM; hits give high values. The method, boiled down:
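DNA repair mutant yeast, compound exposure, growth read-out; inhibition is taken relative to vehicle.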

Experiment [2] is described as follows: NCI Yeast Anticancer Drug Screen. Data for the mec2-1 strain (AID 157). The note with it: S. cerevisiae mec2-1 strain, at 50.0 µM, hits give high values. In outline: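 Strain: mec2-1 (DNA repair/cell cycle alteration). Compound exposure, then growth measured; inhibition expressed relative to vehicle.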
Experiment [3] can be described thus: NCI Yeast Anticancer Drug Screen. Data for the sgs1 mgt1 strain (AID 161).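 Further: 0% = growth of cultures given vehicle only.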 The note with it: S. cerevisiae sgs1 mgt1 strain, at 50.0 µM, hits give high values. In outline:
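Read-out: growth inhibition vs vehicle controls. Cells: mutant yeast strain deficient in DNA damage repair.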

The nature of experiment [4]: NCI Yeast Anticancer Drug Screen. Data for the cln2 rad14 strain (AID 165).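 Further: 0% = growth equal to vehicle treated cultures.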 The note with it: S. cerevisiae cln2 rad14 strain, at 50.0 µM, hits give high values. The method, boiled down:
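Compounds are applied to the cln2 rad14 yeast strain, and growth is then compared with that of vehicle-treated cultures to give inhibition.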

Experiment [5] can be described thus: NCI Yeast Anticancer Drug Screen. Data for the bub3 strain (AID 167). The note with it: S. cerevisiae bub3 mutant strain, at 50.0 µM, hits give high values. In outline:
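In this screen, a yeast mutant lacking normal mitotic checkpoint function is challenged with compound. Relative growth versus vehicle gives the inhibition value.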

Experiment [6] can be described thus: NCI Yeast Anticancer Drug Screen. Data for the mlh1 rad18 strain (AID 175). The note with it: S. cerevisiae mlh1 rad18 strain growth inhibition; at 50.0 µM; hits give high values. The method, boiled down:
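Read-out is yeast growth inhibition, calculated against vehicle-only controls. The compound was applied to a strain engineered with DNA damage repair alterations.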

On to `O=C(COc1ccc(Cl)cc1Cl)Nc1c(Cl)cc(Cl)cc1Cl`, for which the growth inhibition is 6.7% in experiment [1]; 7.6% in experiment [2]; -6.45% in experiment [3]; 2% in experiment [4]; -4.8% in experiment [5]; 19.6% in experiment [6].

In the case of `CCCCCCCI`, the growth inhibition is -8.9% in experiment [1]; 20.9% in experiment [2]; 6.9% in experiment [3]; -21.6% in experiment [4]; 1.65% in experiment [5]; 23.8% in experiment [6].

Take `O=C(O)CSc1nc2ccc(N3C(=O)C4C5C=CC(C5)C4C3=O)cc2s1` (stereo not given): the growth inhibition in experiment [1] was 29.4%; in experiment [2], -2.65%; in experiment [3], -2.5%; in experiment [4], 11.3%; in experiment [5] it was -2.5%; in experiment [6], 6.15%.

On to `COc1cccc(/C=C(\NC(C)=O)c2nc3ccc(Cl)cc3[nH]2)c1`, for which the growth inhibition in experiment [1] is 1.8%; in experiment [2] it was -1.35%; in experiment [3], 8.75%; in experiment [4], 2.15%; in experiment [5], -3.85%; in experiment [6] it was 8.1%.

On to `CCc1cccc(C)c1NC(=O)C1=C(C)NC(C)=C(C(=O)Nc2c(C)cccc2CC)C1c1ccc([N+](=O)[O-])cc1`, for which the growth inhibition in experiment [1] is 40.8%; in experiment [2] it was 34.2%; in experiment [3] it was 42.2%; in experiment [4], 18.4%; in experiment [5] it was 36.9%; in experiment [6], 46.7%.

Regarding `COc1ccc2c(c1)OCC1=C2Oc2ccccc2C1`, the growth inhibition in experiment [1] was 98.2% (active); in experiment [2] it was 99.3% (active); in experiment [3] it was 99.1% (active); in experiment [4], 98.6% (active); in experiment [5] it was 97.9% (active); in experiment [6], 98.8% (active).

On to `Nc1ccc(-c2ccc(N=C(/C=N/O)NO)cc2)cc1`, for which the growth inhibition is -7.05% in experiment [1]; -4.25% in experiment [2]; 2.4% in experiment [3]; -46% in experiment [4]; 12.2% in experiment [5]; -2.15% in experiment [6].

Take `Cc1cccc(C)c1NC(=O)C(=O)C(C#N)c1c(Cl)cccc1Cl` (stereo not given): the growth inhibition is -38% in experiment [1]; 5.2% in experiment [2]; 16.4% in experiment [3]; -25.2% in experiment [4]; -4.85% in experiment [5]; 10.7% in experiment [6].

For `C=CCC1(/C(=C\CC)CCC)C(=O)NC(=O)N=C1N` (stereo not given), the growth inhibition in experiment [1] was 8.45%; in experiment [2], -0.3%; in experiment [3], 10%; in experiment [4], -36.8%; in experiment [5], -11.2%; in experiment [6], 8.3%.

On to `COc1ccc(N/N=C(/c2ccccc2)c2noc(-c3ccccc3)n2)cc1`, for which the growth inhibition is 79.5% (active) in experiment [1]; 92.2% (active) in experiment [2]; 88.8% (active) in experiment [3]; 89.3% (active) in experiment [4]; 94.1% (active) in experiment [5]; 92.6% (active) in experiment [6].

In the case of `CCOC(=O)/C=C/SCCCC(=O)O`, the growth inhibition in experiment [1] is 1.5%; in experiment [2], -1.5%; in experiment [3] it was 0.25%; in experiment [4], -22.8%; in experiment [5], -4.55%; in experiment [6] it was 42.2%.

For `COC(=O)/C(C=Nc1ccccc1)=C(/C)O`, the growth inhibition in experiment [1] is 7.35%; in experiment [2], 5.1%; in experiment [3], 9%; in experiment [4], -29.2%; in experiment [5] it was 11.4%; in experiment [6], -1.2%.

As to `Oc1cc2c(cc1C(c1ccc(Cl)cc1)N1CCCCC1)OCO2` (stereo not given), the growth inhibition was 9.65% in experiment [1]; -1.6% in experiment [2]; 1.25% in experiment [3]; -6.4% in experiment [4]; 11.1% in experiment [5]; 5.75% in experiment [6].

In the case of `Cc1ccc(NC(=O)Nc2cccc(Cl)c2C)cc1C`, the growth inhibition is 3.75% in experiment [1]; 11.5% in experiment [2]; 12.8% in experiment [3]; -1.85% in experiment [4]; 8.45% in experiment [5]; -15.9% in experiment [6].

As for `CC(=O)/C=C/c1ccc(C)cc1`, the growth inhibition in experiment [1] is 27.1%; in experiment [2], 9.9%; in experiment [3] it was 8.75%; in experiment [4], 4.15%; in experiment [5], 20.6%; in experiment [6] it was 10.7%.

Regarding `C=CCNC(=S)Nc1cccc(OC(=O)Nc2ccc(Cl)c(Cl)c2)c1`, the growth inhibition in experiment [1] was -16.4%; in experiment [2] it was -11.2%; in experiment [3], -18.4%; in experiment [4], -23.1%; in experiment [5] it was 1%; in experiment [6] it was -12.4%.

For `CC1(C)C=Cc2c(cc(O)c3c(=O)c4cc(Cl)ccc4[nH]c23)O1`, the growth inhibition in experiment [1] is -14.2%; in experiment [2] it was -42.4%; in experiment [3], -14.8%; in experiment [4], -18.1%; in experiment [5], -15%; in experiment [6], -12.1%.

`CC1(c2ccccc2)CCN(C2CC2)CO1` (stereo not given): the growth inhibition in experiment [1] is 34.6%; in experiment [2] it was 15.2%; in experiment [3] it was 51.6%; in experiment [4] it was 45.2%; in experiment [5] it was 48.5%; in experiment [6], -52%.

For `Cc1ccc2c(c1)OC(=O)CC2`, the growth inhibition was 10.3% in experiment [1]; -9.65% in experiment [2]; -3.25% in experiment [3]; -18.8% in experiment [4]; -4.1% in experiment [5]; -4.3% in experiment [6].

As for `Cc1ccc(NC(=O)CC2C(=O)Nc3ccccc3S2=O)c(C)c1` (stereo not given), the growth inhibition in experiment [1] is -7.85%; in experiment [2] it was -24.9%; in experiment [3], 4.45%; in experiment [4] it was 20.4%; in experiment [5] it was 15.8%; in experiment [6], -5.55%.

Values taken from PubChem BioAssay (NCI).
